Reference: PubChem BioAssay (NCATS)
Results filed as inconclusive are left out. Calls of active or inactive are those of the source. Calls come from the whole dose curve; as a rule, active = well fitted inhibition curve with a large enough effect; inconclusive = small, poorly fitted or top-dose-only effect; inactive = flat fitted curve, though single readings scatter.

system: NIH3T3; assay: Cytotoxic Profiling of Annotated Libraries Using Quantitative High-Throughput Screening (AID 1296008); conditions: Five cell lines viability, CellTiter-Glo ATP luminescence, 48-72 h; max response: stronger effect = lower value; note: nearly all actives have a fitted effect of over 60% in size
Method in brief: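 Cytotoxicity was measured as CellTiter-Glo ATP luminescence, read after 10 min at room temperature. Compound treatment of the cells lasted 48 or 72 hr at 37 degrees Celsius in a qHTS format.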
% is set by controls: 0 for no effect and ±100 for the full control effect; potency is the fitted concentration of half-maximal effect.

Compound | max response | Potency
Cc1cn(C2C=CC(CO)O2)c(=O)[nH]c1=O (stereo unspecified) | -7.77% (inactive) | 
C=C1C(=O)OC2C1C(O)CC1(C)C(O)CCC(C=O)C21 (stereo unspecified) | -0.523% (inactive) | 
C=C[C@@]12COC(=O)C(=C)C1[C@@H](O)[C@H](C(=C)C(=O)OC)[C@@H](OC(=O)C(=C)CO)C2 (stereo partly specified) | -25.8% (inactive) | 
CC1(CCOC2OC(CO)C(O)C(O)C2O)CCC23OC2(C1)C(O)CC1C(C)(C(=O)O)CCCC13C (stereo unspecified) | 0.419% (inactive) | 
C[C@@H](Oc1cc(-n2cnc3ccc(OC4CCN(C)CC4)cc32)sc1C(N)=O)c1ccccc1C(F)(F)F |  | 5.8 µM (active)
Cc1ccc(S(=O)(=O)c2ccc([N+](=O)[O-])o2)cc1 |  | 5.17 µM (active)
COc1ccc(-c2ccc3c(N4CCOCC4)nc(N4CC(C)OC(C)C4)nc3n2)cc1CO (stereo unspecified) |  | 1.84 µM (active)
CC(C)=CC/C=C(\C)[C@H]1CC[C@]2(C)[C@@H]1[C@H](O)C[C@@H]1[C@@]3(C)CC[C@H](O)C(C)(C)[C@@H]3[C@@H](O[C@@H]3O[C@H](CO)[C@@H](O)[C@H](O)[C@H]3O)C[C@]12C | -21.6% (inactive) | 
O=C(NCc1ccc(S(=O)(=O)c2cc(F)cc(F)c2)cc1)c1ccc2nccn2c1 |  | 0.0461 µM (active)
CCOC(=O)CCN(C(=O)c1ccc2c(c1)nc(CNc1ccc(C(=N)N)cc1)n2C)c1ccccn1 | -4.58% (inactive) | 
C=C[C@]1(C)C=C2CCC3C(C)(CCC[C@@]3(C)C(=O)O)C2CC1 (stereo partly specified) | -2.38% (inactive) | 
CC1=C(CCC(C)O[C@@H]2O[C@H](CO)[C@@H](O)[C@H](O)[C@H]2O)C(C)(C)CCC1=O (stereo partly specified) | -15.3% (inactive) | 
OC[C@H]1O[C@@H](OC[C@H]2O[C@@H](OC/C=C/c3ccccc3)[C@H](O)[C@@H](O)[C@@H]2O)[C@@H](O)[C@@H]1O | 2.42% (inactive) | 
CC(=O)O[C@]1(C(C)=O)CC[C@H]2[C@@H]3C[C@H](C)C4=CC(=O)C=C[C@]4(C)[C@@]3(F)[C@@H](O)C[C@@]21C | 3.11% (inactive) | 
CN(C)c1nc(NC2CCC(NCCc3ccc(Br)cc3OC(F)(F)F)CC2)nc2ccccc12 (stereo unspecified) |  | 4.11 µM (active)
COC(=O)CCc1cc2ccoc2c(OC)c1O[C@@H]1O[C@H](CO)[C@@H](O)[C@H](O)[C@H]1O | 0.737% (inactive) | 

Compound | max response | Potency
CC(C)=CCC[C@](C)(O[C@@H]1O[C@H](CO[C@@H]2O[C@H](CO)[C@@H](O)[C@H](O)[C@H]2O)[C@@H](O)[C@H](O)[C@H]1O)C1CC[C@]2(C)[C@@H]1[C@H](O)CC1[C@@]3(C)CC[C@H](O[C@@H]4O[C@H](CO)[C@@H](O)[C@H](O)[C@H]4O[C@@H]4O[C@H](CO)[C@@H](O)[C@H](O)[C@H]4O)C(C)(C)[C@@H]3CC[C@]12C (stereo partly specified) | 4.71% (inactive) | 
CCOC(=O)c1cc(C#N)c(N2CCC(C(=O)NS(=O)(=O)Cc3ccccc3)CC2)nc1C | 4.98% (inactive) | 
C=C1C(OC(C)=O)CCC2(C)CC3(OC)OC(=O)C(C)=C3CC12 (stereo unspecified) | 0.22% (inactive) | 
CC(C)C(CO)Nc1nc(Nc2cc(N)cc(Cl)c2)c2ncn(C(C)C)c2n1 (stereo unspecified) |  | 3.66 µM (active)
Cc1cc(O)cc(O[C@@H]2O[C@H](CO)[C@@H](O)[C@H](O)[C@H]2O)c1 | -8.17% (inactive) | 
C/C1=C\CCC2=C[C@@H](OC2=O)c2c(C)coc2C1 | -21.8% (inactive) | 
C=CC(=O)Nc1cc(Nc2nccc(-c3c[nH]c4ccccc34)n2)c(OC)cc1N(C)CCN(C)C |  | 14.6 µM (active)
Cc1oc2ccccc2c1CNC(=O)NCc1cccs1 | -4.16% (inactive) | 
C[C@@H]1CC[C@]2(C(=O)O)CC[C@]3(C)C(=CCC4[C@@]5(C)CC[C@H](O)C(C)(C)C5C(O)C[C@]43C)[C@@H]2[C@]1(C)O (stereo partly specified) | -6.6% (inactive) | 
CC/C=C/CC1=C(CCCCC(CCC(=O)O)OC(C)=O)CCC1=O (stereo unspecified) | -0.117% (inactive) | 
CC1=C(COC2OC(CO)C(O)C(O)C2O)C(C(CO)C(=O)O)CC1 (stereo unspecified) | -0.514% (inactive) | 
Cc1onc(C(=O)N2CCN(C(c3ccc(Cl)cc3)c3ccc(Cl)cc3)CC2)c1[N+](=O)[O-] |  | 0.731 µM (active)
Cc1cc(C)cc(C(=O)NOCCCCCC(=O)NO)c1 |  | 5.8 µM (active)
C[C@]1(CO)CCC[C@]2(C)C3=C(CCC12)COC3 (stereo partly specified) | 4.03% (inactive) | 
COC(=O)N[C@H](C(=O)N1[C@@H]2CC[C@@H](C2)[C@H]1c1nc2ccc(-c3ccc4c(c3)C(F)(F)c3cc(-c5cnc([C@@H]6CCC7(CC7)N6C(=O)[C@@H](NC(=O)OC)C(C)C)[nH]5)ccc3-4)cc2[nH]1)C(C)C | -14.9% (inactive) | 
